Consider 1 sequence from article PMC7862700, “An all-to-all approach to the identification of sequence-specific readers for epigenetic DNA modifications on cytosine”.

Common to all, as to assay: DAPPL (digital affinity profiling via proximity ligation, sequencing); 10 mM Tris-HCl pH 7.5, 50 mM NaCl, 1 mM DTT, 4% glycerol, room temperature, 30 min; GST-TFs on glutathione beads, 16-mer random dsDNA library, 0.1% formaldehyde crosslink after washing; high values mean tight binding
In assay [1] the target is T1, FEV (Homo sapiens, UniProt Q99581 1-238).
T1 sequence: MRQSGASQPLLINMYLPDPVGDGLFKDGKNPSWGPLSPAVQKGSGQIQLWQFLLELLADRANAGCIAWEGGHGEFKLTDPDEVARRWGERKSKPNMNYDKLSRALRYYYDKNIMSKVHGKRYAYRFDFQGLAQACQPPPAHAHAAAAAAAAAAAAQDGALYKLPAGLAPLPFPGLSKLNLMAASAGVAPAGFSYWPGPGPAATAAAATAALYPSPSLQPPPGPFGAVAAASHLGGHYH
As to conditions: protein: recombinant; tags: N-terminal GST; dsDNA, one strand shown. The essentials:
(§1)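 In yeast, human transcription factors were expressed with a GST fusion, then pulled down on glutathione beads and given DNA barcodes. Pooled with a tag-only sample, they were exposed to 200 nmole of a 16-mer random double-stranded DNA library (Tris/NaCl/DTT/glycerol buffer, room temperature, 30 min), washed, crosslinked with 0.1% formaldehyde, proximity-ligated using BsaI/T4 ligase for 1 h at 37 °C, PCR-amplified and read on an Illumina NextSeq500. Each hexamer's frequency of reads for a factor, divided by the matching frequency for the tag-only sample, gives the binding signal.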

Assay [2] deals with ETV5 (Homo sapiens, UniProt P41161 1-510). The note with it: protein: recombinant; tags: N-terminal GST; dsDNA, one strand shown. The procedure, abridged:
as §1

In assay [3] the target is HSF1 (Homo sapiens, UniProt Q00613 1-529). The note with it: protein: recombinant; tags: N-terminal GST; chain copies: 3; dsDNA, one strand shown. The essentials:
as §1

The target of assay [4] is T2, SPIC (Homo sapiens, UniProt Q8N5J4 1-248).
T2 sequence: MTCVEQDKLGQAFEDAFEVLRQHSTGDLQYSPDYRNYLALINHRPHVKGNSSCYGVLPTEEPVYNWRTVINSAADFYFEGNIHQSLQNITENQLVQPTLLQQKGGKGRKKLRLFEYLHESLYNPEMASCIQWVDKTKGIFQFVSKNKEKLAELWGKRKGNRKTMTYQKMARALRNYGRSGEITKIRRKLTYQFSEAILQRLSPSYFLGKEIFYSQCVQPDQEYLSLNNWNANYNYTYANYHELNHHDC
As to conditions: protein: recombinant; tags: N-terminal GST; dsDNA, one strand shown. The essentials: as §1

Assay [5] has as its target ELF4 (Homo sapiens, UniProt Q99607 1-663). As to conditions: protein: recombinant; tags: N-terminal GST; dsDNA, one strand shown. The essentials: as §1
For assay [6], the target named is T3, ELK4 (Homo sapiens, UniProt P28324-2 1-405).
T3 sequence: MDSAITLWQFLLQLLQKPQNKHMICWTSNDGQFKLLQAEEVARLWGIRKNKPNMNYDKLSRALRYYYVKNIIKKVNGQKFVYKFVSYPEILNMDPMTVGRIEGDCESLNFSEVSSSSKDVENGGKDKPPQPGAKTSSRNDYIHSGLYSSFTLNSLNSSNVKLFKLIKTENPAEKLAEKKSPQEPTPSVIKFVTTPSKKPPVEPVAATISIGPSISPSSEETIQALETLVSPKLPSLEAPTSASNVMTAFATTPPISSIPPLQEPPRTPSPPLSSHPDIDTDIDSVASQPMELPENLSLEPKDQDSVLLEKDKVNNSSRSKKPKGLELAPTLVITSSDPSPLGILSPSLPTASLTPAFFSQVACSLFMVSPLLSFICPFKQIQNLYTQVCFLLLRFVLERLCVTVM
The note with it: protein: recombinant; tags: N-terminal GST; dsDNA, one strand shown. The essentials: as §1

Assay [7] addresses T4, ETV2 (Homo sapiens, UniProt O00321 1-342).
T4 sequence: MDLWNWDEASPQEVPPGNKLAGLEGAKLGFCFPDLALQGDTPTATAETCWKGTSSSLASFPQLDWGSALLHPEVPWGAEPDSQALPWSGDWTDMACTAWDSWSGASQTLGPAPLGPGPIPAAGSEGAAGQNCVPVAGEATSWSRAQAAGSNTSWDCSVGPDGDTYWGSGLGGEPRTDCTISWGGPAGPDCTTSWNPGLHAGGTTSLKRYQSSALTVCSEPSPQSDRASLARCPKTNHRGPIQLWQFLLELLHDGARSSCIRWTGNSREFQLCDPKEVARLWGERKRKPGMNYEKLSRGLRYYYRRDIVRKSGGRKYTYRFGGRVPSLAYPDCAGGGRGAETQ
As to conditions: protein: recombinant; tags: N-terminal GST; dsDNA, one strand shown. The essentials: as §1

The target of assay [8] is T5, ELF3 (Homo sapiens, UniProt P78545 1-371).
T5 sequence: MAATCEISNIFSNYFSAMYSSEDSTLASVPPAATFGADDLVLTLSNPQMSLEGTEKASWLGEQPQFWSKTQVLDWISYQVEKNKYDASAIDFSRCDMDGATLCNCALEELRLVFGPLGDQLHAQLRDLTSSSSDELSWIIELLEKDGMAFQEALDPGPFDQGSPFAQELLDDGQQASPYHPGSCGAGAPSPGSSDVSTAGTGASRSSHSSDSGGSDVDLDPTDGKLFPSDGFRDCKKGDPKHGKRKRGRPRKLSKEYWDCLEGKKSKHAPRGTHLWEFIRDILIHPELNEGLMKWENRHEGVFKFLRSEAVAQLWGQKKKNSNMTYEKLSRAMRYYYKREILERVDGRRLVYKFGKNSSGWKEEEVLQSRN
The note with it: protein: recombinant; tags: N-terminal GST; dsDNA, one strand shown. The procedure, abridged: as §1

Assay [9] deals with CRX (Homo sapiens, UniProt O43186 1-299). As to conditions: protein: recombinant; tags: N-terminal GST; dsDNA, one strand shown. The procedure, abridged: as §1
CRX, sequence (O43186 whole entry): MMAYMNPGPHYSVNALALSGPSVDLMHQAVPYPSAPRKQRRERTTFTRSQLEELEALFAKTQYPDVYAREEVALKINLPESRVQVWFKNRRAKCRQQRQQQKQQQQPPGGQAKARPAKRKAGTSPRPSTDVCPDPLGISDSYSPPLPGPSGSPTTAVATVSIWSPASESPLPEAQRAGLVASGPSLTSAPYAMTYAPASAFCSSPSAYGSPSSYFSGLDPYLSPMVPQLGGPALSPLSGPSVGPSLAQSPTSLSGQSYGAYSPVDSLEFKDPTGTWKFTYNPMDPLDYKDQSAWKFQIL
Assay [10] has as its target ETV1 (Homo sapiens, UniProt P50549 1-477). As to conditions: protein: recombinant; tags: N-terminal GST; dsDNA, one strand shown. The essentials:
as §1

For assay [11], the target named is T6, ERF (Homo sapiens, UniProt P50548 1-548).
T6 sequence: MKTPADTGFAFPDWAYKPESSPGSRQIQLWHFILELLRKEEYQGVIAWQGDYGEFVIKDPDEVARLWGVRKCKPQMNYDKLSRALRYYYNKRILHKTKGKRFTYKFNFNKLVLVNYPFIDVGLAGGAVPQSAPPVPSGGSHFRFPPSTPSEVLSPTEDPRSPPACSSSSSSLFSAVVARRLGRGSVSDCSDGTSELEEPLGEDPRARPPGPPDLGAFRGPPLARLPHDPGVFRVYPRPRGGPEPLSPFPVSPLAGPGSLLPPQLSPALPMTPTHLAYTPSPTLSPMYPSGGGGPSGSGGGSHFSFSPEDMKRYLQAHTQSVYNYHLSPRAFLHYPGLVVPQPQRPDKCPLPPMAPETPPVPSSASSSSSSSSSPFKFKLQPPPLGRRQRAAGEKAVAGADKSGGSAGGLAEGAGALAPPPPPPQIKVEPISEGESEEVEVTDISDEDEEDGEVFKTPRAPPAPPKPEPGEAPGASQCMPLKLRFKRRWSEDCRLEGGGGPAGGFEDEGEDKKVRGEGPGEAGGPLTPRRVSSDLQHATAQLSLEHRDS
As to conditions: protein: recombinant; tags: N-terminal GST; dsDNA, one strand shown. The essentials: as §1

Assay [12] concerns the target T7, ETV3L (Homo sapiens, UniProt Q6ZN32 1-361).
T7 sequence: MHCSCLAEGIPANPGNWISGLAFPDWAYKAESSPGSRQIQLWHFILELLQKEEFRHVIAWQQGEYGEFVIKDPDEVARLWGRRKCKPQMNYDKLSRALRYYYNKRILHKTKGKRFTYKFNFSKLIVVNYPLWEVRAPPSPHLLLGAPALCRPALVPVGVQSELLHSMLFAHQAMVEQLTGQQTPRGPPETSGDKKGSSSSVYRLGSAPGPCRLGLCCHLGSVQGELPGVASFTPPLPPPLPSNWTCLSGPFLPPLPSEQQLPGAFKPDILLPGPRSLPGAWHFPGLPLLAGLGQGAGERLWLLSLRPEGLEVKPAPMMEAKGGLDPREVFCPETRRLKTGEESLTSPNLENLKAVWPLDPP
As to conditions: protein: recombinant; tags: N-terminal GST; dsDNA, one strand shown. The essentials: as §1

Assay [13] concerns the target T8, ETS2 (Homo sapiens, UniProt P15036 1-469).
T8 sequence: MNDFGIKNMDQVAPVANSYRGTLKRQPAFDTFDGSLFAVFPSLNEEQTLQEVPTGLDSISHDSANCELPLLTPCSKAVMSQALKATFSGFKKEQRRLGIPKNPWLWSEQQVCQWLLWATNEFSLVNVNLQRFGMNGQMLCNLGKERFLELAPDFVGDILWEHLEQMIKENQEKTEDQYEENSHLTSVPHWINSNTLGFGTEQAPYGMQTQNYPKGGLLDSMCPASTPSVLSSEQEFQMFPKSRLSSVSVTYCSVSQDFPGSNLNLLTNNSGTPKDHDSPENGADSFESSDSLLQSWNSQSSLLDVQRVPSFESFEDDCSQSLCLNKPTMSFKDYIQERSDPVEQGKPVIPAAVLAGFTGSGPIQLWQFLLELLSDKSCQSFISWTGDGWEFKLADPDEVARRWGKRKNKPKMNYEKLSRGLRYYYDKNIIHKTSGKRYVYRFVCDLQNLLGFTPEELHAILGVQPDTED
As to conditions: protein: recombinant; tags: N-terminal GST; dsDNA, one strand shown. The essentials:
as §1

For assay [14], the target named is T9, SPDEF (Homo sapiens, UniProt O95238 1-335).
T9 sequence: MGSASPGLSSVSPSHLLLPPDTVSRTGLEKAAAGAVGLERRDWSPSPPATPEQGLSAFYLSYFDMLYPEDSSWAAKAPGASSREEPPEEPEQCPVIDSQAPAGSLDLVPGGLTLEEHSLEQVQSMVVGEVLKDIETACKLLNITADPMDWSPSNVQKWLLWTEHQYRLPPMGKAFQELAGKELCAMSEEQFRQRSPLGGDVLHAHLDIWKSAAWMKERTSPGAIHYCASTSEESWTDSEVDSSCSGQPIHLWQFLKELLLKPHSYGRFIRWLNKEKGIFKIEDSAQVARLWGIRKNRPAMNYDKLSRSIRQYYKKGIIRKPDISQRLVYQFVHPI
As to conditions: protein: recombinant; tags: N-terminal GST; dsDNA, one strand shown. The essentials: as §1

The target of assay [15] is T10, ETV7 (Homo sapiens, UniProt Q9Y603 1-341).
T10 sequence: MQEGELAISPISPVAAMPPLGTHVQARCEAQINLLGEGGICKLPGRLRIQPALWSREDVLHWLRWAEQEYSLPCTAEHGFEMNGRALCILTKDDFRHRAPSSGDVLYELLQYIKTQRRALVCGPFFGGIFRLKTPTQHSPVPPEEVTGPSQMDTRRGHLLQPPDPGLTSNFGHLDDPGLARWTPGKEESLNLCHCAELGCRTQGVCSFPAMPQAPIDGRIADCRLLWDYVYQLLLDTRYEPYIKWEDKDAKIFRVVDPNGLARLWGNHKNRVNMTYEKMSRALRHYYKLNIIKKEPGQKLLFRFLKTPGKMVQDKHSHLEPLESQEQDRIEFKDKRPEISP
As to conditions: protein: recombinant; tags: N-terminal GST; dsDNA, one strand shown. The essentials: as §1

For assay [16], the target named is T11, ELF5 (Homo sapiens, UniProt Q9UKW6-2 1-255).
T11 sequence: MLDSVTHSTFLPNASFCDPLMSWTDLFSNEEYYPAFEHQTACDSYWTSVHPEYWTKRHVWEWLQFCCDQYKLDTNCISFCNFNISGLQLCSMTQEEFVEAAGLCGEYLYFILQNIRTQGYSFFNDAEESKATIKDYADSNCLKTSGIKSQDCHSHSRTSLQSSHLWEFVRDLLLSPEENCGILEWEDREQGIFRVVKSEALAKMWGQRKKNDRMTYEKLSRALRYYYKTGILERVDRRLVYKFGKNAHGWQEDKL
As to conditions: protein: recombinant; tags: N-terminal GST; dsDNA, one strand shown. The essentials: as §1

Assay [17] addresses T12, ETV3 (Homo sapiens, UniProt P41162-2 1-143).
T12 sequence: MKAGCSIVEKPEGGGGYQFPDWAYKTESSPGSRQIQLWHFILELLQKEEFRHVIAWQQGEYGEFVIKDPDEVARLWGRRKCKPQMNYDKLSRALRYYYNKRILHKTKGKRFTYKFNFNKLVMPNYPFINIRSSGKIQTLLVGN
As to conditions: protein: recombinant; tags: N-terminal GST; dsDNA, one strand shown. The procedure, abridged: as §1

Assay [18] has as its target ETV6 (Homo sapiens, UniProt P41212 1-452). As to conditions: protein: recombinant; tags: N-terminal GST; dsDNA, one strand shown. The procedure, abridged:
as §1

ETV5, sequence (P41161 whole entry): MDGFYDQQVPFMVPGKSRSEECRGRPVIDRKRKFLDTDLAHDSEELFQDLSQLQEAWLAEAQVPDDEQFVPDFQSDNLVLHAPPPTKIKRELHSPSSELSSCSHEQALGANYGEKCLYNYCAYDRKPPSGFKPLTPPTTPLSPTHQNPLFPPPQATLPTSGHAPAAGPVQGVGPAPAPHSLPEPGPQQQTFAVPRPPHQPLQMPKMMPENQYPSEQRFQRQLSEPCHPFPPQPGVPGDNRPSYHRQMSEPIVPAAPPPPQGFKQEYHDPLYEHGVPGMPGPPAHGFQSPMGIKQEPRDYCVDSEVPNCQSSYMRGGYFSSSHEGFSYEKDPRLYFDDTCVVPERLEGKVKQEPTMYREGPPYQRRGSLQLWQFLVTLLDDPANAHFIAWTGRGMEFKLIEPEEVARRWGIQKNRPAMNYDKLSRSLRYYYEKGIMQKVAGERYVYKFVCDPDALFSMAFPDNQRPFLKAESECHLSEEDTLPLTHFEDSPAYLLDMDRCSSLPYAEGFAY
ETV6, sequence (P41212 whole entry): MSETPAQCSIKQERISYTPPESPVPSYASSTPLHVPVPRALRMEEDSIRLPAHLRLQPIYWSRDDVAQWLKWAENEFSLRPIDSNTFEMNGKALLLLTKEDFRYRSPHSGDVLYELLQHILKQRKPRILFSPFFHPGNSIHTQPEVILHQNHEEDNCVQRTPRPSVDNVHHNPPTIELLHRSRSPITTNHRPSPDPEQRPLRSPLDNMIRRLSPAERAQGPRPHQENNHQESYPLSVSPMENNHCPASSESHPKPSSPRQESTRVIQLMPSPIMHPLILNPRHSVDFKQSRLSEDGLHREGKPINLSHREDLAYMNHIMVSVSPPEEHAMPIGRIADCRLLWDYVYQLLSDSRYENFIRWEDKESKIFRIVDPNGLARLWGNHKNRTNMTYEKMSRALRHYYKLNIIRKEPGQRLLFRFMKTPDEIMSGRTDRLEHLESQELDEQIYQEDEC
HSF1, sequence (Q00613 whole entry): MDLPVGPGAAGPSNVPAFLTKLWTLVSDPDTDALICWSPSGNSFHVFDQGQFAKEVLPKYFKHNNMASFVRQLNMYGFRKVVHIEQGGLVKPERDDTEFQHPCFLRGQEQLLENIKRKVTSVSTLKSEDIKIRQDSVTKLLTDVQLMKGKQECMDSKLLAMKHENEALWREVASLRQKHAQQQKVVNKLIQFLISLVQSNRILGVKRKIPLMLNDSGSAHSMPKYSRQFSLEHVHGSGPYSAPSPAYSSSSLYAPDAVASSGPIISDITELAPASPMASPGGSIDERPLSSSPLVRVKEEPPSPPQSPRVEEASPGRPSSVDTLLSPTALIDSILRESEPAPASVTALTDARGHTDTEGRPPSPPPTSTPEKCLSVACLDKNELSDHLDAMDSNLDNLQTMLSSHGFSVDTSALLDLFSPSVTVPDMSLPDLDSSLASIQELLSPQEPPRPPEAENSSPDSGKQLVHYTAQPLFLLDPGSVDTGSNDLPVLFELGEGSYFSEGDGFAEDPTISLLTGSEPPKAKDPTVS
ELF4, sequence (Q99607 whole entry): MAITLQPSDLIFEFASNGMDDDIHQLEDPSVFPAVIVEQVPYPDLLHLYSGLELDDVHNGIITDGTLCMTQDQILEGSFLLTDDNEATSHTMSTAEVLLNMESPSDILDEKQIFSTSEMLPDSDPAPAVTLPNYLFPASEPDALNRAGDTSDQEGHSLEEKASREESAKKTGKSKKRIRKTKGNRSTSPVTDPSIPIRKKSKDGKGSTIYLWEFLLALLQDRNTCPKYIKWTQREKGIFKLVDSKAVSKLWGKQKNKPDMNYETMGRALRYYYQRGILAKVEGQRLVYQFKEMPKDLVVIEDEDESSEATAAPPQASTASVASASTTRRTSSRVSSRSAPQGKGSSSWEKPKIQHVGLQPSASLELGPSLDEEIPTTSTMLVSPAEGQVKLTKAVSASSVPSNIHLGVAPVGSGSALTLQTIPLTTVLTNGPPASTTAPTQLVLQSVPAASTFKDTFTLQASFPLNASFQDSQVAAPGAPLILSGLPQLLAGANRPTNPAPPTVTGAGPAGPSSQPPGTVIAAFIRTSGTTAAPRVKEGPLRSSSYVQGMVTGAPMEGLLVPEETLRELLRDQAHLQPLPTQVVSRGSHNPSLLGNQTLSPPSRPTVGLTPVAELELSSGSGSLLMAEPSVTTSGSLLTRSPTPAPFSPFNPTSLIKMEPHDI
ETV1, sequence (P50549 whole entry): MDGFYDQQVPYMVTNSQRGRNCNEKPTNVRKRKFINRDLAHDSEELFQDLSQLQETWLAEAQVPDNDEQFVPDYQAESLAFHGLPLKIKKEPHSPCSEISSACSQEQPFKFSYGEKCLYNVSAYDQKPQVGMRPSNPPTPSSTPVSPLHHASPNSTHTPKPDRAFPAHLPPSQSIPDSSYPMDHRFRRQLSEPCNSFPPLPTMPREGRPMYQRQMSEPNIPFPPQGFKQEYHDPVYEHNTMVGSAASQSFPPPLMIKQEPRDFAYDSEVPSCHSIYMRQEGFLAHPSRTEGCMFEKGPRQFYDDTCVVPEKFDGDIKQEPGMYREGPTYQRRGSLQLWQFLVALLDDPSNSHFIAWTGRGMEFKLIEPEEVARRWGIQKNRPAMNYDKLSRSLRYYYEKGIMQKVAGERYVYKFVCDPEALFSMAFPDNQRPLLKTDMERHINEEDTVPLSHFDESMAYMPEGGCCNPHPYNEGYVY

For the sequence CCTAGC, the binding signal is 1.18 fold enrichment (6-mer frequency, TF over GST control) in [1]; 1.15 fold enrichment (6-mer frequency, TF over GST control) in assay [2]; 1.17 fold enrichment (6-mer frequency, TF over GST control) in [3]; 1.17 fold enrichment (6-mer frequency, TF over GST control) in [4]; 1.16 fold enrichment (6-mer frequency, TF over GST control) in [5]; 1.13 fold enrichment (6-mer frequency, TF over GST control) in assay [6]. In addition, the binding signal was 1.13 fold enrichment (6-mer frequency, TF over GST control) in [7]; 1.12 fold enrichment (6-mer frequency, TF over GST control) in [8]; 1.02 fold enrichment (6-mer frequency, TF over GST control) in assay [9]; 1.13 fold enrichment (6-mer frequency, TF over GST control) in assay [10]; 1.26 fold enrichment (6-mer frequency, TF over GST control) in assay [11]; 1.09 fold enrichment (6-mer frequency, TF over GST control) in [12]. Further, the binding signal in assay [13] is 1.11 fold enrichment (6-mer frequency, TF over GST control); in [14], 1.21 fold enrichment (6-mer frequency, TF over GST control); in assay [15] it was 1.18 fold enrichment (6-mer frequency, TF over GST control); in assay [16] it was 1.06 fold enrichment (6-mer frequency, TF over GST control); in [17], 1.16 fold enrichment (6-mer frequency, TF over GST control); in assay [18], 1.15 fold enrichment (6-mer frequency, TF over GST control).
